Legend:
Assay in all cases: log2 ratio of Biotin-Ahx-Ub-VS probe labelling (fragment/DMSO); higher = less target engagement (more negative = stronger competition), active = hit call of the paper (q ≤ 0.05, log2 ratio ≤ -1)
Conditions in all cases: compound concentration: 200 uM; treatment time: 3 h
USP19 = molecular target: T1, USP19 (UniProt O94966)
T1 sequence (whole entry): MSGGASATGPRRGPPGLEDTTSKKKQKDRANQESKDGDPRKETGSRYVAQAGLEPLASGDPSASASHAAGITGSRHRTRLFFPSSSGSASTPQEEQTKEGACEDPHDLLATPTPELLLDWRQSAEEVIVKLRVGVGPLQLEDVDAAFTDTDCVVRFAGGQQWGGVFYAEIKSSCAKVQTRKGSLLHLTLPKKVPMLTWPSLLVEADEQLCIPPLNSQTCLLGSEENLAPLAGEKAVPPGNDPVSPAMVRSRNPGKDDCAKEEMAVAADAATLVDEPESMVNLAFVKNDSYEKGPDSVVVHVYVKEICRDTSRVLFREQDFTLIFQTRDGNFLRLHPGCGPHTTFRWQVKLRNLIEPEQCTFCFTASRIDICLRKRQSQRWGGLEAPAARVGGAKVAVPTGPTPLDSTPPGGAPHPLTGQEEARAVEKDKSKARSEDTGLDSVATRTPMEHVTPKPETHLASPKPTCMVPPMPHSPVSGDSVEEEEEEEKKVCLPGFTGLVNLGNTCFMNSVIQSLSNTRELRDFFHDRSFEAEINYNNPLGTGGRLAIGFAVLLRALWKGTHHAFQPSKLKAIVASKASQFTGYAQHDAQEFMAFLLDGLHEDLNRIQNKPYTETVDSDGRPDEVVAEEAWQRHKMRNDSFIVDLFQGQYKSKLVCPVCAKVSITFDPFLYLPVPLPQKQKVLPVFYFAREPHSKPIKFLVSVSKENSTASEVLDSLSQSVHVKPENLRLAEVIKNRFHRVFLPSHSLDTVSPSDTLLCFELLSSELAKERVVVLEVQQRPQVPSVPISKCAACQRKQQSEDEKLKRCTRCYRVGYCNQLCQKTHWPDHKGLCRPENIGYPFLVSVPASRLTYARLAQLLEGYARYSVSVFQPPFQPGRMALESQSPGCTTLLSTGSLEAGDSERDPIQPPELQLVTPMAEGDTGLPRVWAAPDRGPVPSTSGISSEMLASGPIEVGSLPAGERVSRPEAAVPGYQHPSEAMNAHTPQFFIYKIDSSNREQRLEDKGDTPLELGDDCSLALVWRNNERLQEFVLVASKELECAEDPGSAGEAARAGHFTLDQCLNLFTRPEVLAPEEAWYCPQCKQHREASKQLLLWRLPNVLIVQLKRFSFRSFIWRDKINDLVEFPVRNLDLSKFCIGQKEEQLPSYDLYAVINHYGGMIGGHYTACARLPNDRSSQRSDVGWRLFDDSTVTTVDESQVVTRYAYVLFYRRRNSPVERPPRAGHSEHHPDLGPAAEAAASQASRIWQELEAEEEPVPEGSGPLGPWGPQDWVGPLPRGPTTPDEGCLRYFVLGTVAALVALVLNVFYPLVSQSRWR
Summary of the method: (§1)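 Triplicate samples of HEK293T lysate, 495 µg each, received fragment at 200 µM or vehicle for 3 h, followed by Biotin-Ahx-Ub-VS (0.5 µM final) for 1 h. After NeutrAvidin enrichment of labelled DUBs and LysC/trypsin digestion, peptides were run by diaPASEF LC-MS/MS. The values are average log2 fragment/vehicle ratios from global-median-normalised Spectronaut label-free quantities, tested by unpaired t-test on proteins having ≥2 unique peptides.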

USP24 = USP24 (UniProt Q9UPU5)
Summary of the method: as §1

USP25 = molecular target: T2, USP25 (UniProt Q9UHP3)
T2 sequence (whole entry): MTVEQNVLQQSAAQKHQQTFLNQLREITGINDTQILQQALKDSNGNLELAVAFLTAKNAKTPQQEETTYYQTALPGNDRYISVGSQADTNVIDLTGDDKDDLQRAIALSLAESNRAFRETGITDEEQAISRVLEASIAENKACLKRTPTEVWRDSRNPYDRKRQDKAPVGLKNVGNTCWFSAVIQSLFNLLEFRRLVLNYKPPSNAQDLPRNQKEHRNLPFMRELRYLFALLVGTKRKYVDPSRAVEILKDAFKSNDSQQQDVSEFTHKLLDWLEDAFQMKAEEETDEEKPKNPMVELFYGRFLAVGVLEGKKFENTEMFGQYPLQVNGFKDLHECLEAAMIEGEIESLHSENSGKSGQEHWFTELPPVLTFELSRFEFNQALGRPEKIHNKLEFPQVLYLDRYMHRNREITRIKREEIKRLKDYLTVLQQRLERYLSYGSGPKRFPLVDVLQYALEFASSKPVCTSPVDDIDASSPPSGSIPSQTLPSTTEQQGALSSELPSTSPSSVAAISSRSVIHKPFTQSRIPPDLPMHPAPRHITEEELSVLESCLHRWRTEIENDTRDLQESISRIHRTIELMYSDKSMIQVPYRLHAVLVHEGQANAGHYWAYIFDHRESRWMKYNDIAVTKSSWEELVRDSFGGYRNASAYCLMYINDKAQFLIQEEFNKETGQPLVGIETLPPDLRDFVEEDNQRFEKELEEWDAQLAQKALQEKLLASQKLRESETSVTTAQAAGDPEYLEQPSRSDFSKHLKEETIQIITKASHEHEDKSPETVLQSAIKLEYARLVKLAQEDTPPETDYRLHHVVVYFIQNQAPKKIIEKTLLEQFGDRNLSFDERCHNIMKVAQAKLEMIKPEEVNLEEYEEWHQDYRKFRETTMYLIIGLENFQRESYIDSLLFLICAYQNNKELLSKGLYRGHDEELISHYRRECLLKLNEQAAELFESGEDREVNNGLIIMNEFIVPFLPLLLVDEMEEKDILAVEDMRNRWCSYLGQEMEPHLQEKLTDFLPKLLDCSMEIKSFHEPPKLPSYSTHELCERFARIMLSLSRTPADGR
Summary of the method: as §1

USP28 = molecular target: T3, USP28 (UniProt Q96RU2)
T3 sequence (whole entry): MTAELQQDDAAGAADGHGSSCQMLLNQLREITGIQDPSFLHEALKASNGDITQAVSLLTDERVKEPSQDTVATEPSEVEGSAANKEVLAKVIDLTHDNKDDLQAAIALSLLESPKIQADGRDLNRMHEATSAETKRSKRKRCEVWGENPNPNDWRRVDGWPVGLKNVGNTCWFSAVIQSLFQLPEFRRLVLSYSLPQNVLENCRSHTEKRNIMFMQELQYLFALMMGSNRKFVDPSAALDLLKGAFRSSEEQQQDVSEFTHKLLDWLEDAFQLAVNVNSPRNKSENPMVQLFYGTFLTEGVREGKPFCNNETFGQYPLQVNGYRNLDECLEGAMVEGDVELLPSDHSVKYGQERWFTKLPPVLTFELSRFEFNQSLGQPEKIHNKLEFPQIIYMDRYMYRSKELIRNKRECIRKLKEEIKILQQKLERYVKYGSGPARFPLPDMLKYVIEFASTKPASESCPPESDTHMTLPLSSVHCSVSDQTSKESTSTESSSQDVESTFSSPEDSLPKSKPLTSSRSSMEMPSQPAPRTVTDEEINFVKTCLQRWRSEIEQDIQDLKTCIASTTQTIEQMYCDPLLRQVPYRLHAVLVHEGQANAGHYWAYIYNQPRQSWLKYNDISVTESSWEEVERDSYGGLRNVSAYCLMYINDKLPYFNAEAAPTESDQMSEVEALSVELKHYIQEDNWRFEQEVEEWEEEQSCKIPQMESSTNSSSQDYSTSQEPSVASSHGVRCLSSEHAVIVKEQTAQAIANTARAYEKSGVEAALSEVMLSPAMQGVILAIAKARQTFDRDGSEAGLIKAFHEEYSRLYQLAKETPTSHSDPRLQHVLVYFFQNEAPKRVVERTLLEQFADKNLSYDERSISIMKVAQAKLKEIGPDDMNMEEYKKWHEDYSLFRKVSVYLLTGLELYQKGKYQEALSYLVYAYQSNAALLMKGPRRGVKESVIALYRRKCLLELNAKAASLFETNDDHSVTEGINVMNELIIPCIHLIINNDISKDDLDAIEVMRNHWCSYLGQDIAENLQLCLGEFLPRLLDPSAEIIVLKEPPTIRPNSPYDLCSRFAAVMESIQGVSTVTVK
Summary of the method: as §1

Measured: log2 ratio of Biotin-Ahx-Ub-VS probe labelling

Chain of USP24 (Q9UPU5 whole entry): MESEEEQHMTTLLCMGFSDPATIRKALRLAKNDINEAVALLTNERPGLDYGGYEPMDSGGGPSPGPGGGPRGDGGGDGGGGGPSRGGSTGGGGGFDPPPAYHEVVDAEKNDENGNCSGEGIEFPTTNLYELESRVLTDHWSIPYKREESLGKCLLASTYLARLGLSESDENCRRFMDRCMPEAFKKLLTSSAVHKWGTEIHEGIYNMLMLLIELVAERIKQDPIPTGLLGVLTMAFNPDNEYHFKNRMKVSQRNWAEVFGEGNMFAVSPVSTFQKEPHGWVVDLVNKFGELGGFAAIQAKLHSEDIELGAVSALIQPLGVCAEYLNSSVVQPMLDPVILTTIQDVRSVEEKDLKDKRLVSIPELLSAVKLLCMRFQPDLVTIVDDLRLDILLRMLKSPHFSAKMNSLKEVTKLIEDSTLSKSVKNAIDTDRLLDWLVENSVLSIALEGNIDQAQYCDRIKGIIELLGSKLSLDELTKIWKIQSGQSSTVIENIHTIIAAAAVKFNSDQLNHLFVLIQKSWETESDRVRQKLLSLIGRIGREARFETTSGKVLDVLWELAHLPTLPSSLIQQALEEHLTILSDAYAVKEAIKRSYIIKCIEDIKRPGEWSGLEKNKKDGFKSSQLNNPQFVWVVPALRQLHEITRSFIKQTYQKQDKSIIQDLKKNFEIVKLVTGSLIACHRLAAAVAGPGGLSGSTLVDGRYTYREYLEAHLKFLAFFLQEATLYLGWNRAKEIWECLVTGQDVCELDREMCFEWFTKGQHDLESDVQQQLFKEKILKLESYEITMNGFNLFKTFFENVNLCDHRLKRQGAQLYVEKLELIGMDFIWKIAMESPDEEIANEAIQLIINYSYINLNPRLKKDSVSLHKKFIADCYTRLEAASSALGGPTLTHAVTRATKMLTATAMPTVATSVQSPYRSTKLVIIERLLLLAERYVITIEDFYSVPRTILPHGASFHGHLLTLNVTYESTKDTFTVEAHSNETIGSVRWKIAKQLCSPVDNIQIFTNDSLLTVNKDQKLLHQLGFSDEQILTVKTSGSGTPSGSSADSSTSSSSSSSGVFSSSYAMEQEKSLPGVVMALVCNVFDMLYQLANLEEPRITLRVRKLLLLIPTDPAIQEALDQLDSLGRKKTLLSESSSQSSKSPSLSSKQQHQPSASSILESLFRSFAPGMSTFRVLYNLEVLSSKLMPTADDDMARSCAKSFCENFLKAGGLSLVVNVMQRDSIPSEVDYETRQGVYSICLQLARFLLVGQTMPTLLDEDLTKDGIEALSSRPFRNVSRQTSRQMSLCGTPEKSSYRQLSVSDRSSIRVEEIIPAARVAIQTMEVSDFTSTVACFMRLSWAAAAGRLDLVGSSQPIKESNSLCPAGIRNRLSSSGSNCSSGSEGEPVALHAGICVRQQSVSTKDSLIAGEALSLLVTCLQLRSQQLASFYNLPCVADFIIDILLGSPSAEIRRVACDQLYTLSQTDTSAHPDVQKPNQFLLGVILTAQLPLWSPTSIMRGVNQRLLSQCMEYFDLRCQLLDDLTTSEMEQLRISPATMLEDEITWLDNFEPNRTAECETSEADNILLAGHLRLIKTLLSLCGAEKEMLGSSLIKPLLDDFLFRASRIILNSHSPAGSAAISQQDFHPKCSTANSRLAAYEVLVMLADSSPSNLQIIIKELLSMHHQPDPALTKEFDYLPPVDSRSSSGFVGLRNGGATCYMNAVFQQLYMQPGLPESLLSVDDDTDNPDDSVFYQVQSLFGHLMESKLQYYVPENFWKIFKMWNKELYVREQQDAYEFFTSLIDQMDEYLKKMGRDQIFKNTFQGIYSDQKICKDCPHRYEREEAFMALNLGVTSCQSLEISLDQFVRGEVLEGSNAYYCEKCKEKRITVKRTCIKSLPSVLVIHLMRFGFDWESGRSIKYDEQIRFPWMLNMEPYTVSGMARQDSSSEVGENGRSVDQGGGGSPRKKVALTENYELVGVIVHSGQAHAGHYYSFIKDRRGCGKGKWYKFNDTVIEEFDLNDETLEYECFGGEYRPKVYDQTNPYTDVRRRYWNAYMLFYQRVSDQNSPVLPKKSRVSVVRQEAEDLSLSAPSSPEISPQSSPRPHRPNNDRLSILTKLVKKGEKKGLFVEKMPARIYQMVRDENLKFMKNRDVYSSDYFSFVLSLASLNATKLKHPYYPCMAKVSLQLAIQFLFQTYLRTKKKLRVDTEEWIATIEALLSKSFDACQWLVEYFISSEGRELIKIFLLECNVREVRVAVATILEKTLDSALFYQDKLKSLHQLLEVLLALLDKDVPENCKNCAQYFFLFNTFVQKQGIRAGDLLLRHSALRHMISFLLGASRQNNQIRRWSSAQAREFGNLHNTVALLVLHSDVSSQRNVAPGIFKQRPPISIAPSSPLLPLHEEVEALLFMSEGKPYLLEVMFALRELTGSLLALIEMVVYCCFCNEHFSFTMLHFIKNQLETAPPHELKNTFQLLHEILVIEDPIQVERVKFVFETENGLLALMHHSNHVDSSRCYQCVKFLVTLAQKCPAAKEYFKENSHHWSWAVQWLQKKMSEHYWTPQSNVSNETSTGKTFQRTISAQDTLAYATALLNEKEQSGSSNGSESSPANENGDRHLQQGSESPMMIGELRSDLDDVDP

O=C(CCl)Nc1nnc(CC(F)(F)F)o1
inactive: USP19 -0.39 | USP24 -0.372 | USP25 -0.777 | USP28 -0.479
